Experimental data taken from PubChem BioAssay AID492998 (Southern Research Specialized Biocontainment Screening …, 2010).
In all, about 2,300 compounds went through this assay and about 550 (24%) were called active. Not all results are given here. Results with a measured potency or affinity are listed apart. Values without a mark were called inactive. No rule for the calls is given here.

Test: Vero E6 cell cytotoxicity, dose response, cytotoxicity control for non-replicating M. tuberculosis project, secondary assay (AID 492998);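 also: 100% = vehicle-treated cells and 0% = background wells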
Conditions: series mostly up to 20 µM; viability: at the top concentration

Structure (SMILES)	viability
Clc1ccc(CN2C3=NCCCN3c3ccccc32)cc1	81.8%
C#CCOc1coc(COC(=O)c2ccccc2)cc1=O	103%
Cc1ccc(C(C)NC(=O)c2cc3ccccc3oc2=O)cc1C (stereo not given)	94.6%
COC(=O)C1=C(C)N(Cc2ccccc2)C(=NCc2ccccc2)N[C@H]1c1cccc(F)c1	77.2%
CC(OC(=O)c1ccc2c(=O)n3c(nc2c1)CCCCC3)C(=O)Nc1ccc(Cl)cn1 (stereo not given)	92%
CCOC(=O)Cn1cc(C#N)c2ccccc21	103%
O=C(NCc1nnc(SC/C=C/c2ccccc2)o1)c1ccco1	95.6%
CCCC(C)C(=O)Nc1ccc(Cl)cn1 (stereo not given)	101%
CC(C)(C)OC(=O)NCCc1nnc(S(=O)(=O)Cc2ccc(Cl)cc2Cl)o1	103%
O=C(Nc1ccc(-c2nc3ccccc3c(=O)o2)cc1)c1ccco1	104%
CCOC(=O)c1csc(COc2ccccc2Cl)n1	105%
Nc1nc2ccccc2n1CCOc1ccc(Br)cc1	81.7%
O=C(Nc1nc2ccccc2n1CCN1CCCC1)C1CCCCC1	97.2%
Cn1c(CNc2ccccc2O)nc2ccccc21	72.9%
Nc1nc2ccccc2n1CCOc1ccccc1Cl	73.6%
O=C(COC(=O)c1cccs1)NCCC1=CCCCC1	97.1%
O=C(OCC(=O)N1CCc2ccccc21)c1ccc([N+](=O)[O-])cc1	98.4%
CN(C)CCN1C(=O)c2oc3ccccc3c(=O)c2C1c1cccc(Br)c1 (stereo not given)	102%
COC(=O)COc1cccc(NC(=O)COc2ccccc2)c1	101%
COc1ccc(OC(=O)c2cc3ccccc3o2)cc1	98.2%
CC(=O)c1ccc(OCC(=O)Nc2ccc3c(c2)CCC3)cc1	100%
CC(=O)c1ccc(NC(=O)CCc2ccc(C)o2)cc1	102%
CC1=NN(C(=O)c2ccccc2F)C(O)(c2ccc(Cl)cc2)C1 (stereo not given)	109%
Clc1cccc(/C=N\Nc2nccs2)c1	86%
Cc1ccc(OCC(=O)OCc2c(C)noc2C)cc1C	95.7%

Structure (SMILES)	viability
CCOC(=O)CN1NC2(CCCC(C)C2)NC1=S (stereo not given)	98.1%
Clc1c(OCCCn2ccnc2)ccc2ccccc12	71.7%
CCn1c(=O)c(C(=O)Nc2ncccc2C)c(O)c2ccccc21	76.2%
Cn1c(=O)c(Oc2ccc(Cl)cc2)c(O)c2ccccc21	101%
C=CCn1c(=O)c(C(=O)Nc2cccnc2)c(O)c2ccccc21	95.6%
Cc1cccnc1NC(=O)c1c(O)c2ccccc2n(C)c1=O	88.2%
COc1ccc(C(O)CNc2ccc(C)cc2)cc1 (stereo not given)	89.1%
COc1ccc(NC(=O)c2nc3ccccc3s2)cc1	89.6%
CC(C)c1cc(C(=O)N/N=C/C=C/c2ccccc2)n[nH]1	109%
O=C(COc1ccccc1)Nc1ccc(Cl)cn1	96.7%
O=C(NCc1ccccc1CN1CCCC1)c1cc2ccccc2o1	96.9%
O=Cc1ccnc(-c2ccc(OC(=O)c3ccco3)cc2)n1	95.5%
CCC1CCc2sc(C(=O)NCC3CCCO3)cc2C1 (stereo not given)	85.2%
CCOc1cc(C=O)cc(N=Nc2cccc([N+](=O)[O-])c2)c1O	90.5%
O=C(COc1ccc2ccccc2c1Br)N1CCCC1	94.6%
CCCn1c(=O)c(C(=O)N/N=C/c2ccccc2F)c(O)c2ccccc21	86.1%
Nc1nonc1C(=O)N/N=C/c1ccc([N+](=O)[O-])o1	100%
CC1=NN(C(=O)c2ccoc2C)C(O)(C(F)(F)F)C1 (stereo not given)	82.2%
COC(=O)C(O)(c1ccc(NC(=S)NC(=O)c2ccccc2)cc1)C(F)(F)F (stereo not given)	101%
CCOC(=O)Nc1ccc2c(c1)N(C(=O)CCCl)c1ccccc1[S@]2=O	88.5%
C=CCn1c(O)c(C(C)=Nc2ccc(C(=O)OCC)cc2)c(=O)[nH]c1=O	105%
CCCCNC(=O)Nc1nnc(-c2ccc(Cl)cc2)o1	93.9%
CCOC(=O)c1ccc(NC2OC(=O)c3ccccc32)cc1 (stereo not given)	93.6%
C=CCN=C1SC(CC)C(=O)N1S(=O)(=O)c1ccc(C)cc1 (stereo not given)	102%
Cc1ccc(C(=O)CCC2CCCC2=O)cc1 (stereo not given)	88.2%
